A short description of assay [1]: compound effects on lung adenocarcinoma cell viability – A549, calcein-AM fluorescence, 48 h, basal, profiling panel (AID 1162). Note: test concentration not given here. Conditions: higher = more signal.
The nature of assay [2]: compound effects on differentiated 3T3-L1 adipocyte viability – cell-based, 3T3-L1 adipocytes, calcein-AM fluorescence, 48 h, basal, profiling panel (AID 1163). Note: test concentration not given here. The conditions noted are these: 3T3-L1 adipocytes viability, higher = more signal.
Assay [3] is described as follows: compound effects on hepatocellular carcinoma cell viability – HepG2, calcein-AM fluorescence, 48 h, basal, profiling panel (AID 1164). Note: test concentration not given here. Conditions: higher = more signal.
Assay [4] can be described thus: compound effects on multiple myeloma cell viability – MM1S, calcein-AM fluorescence, 48 h, basal, profiling panel (AID 1165). Note: test concentration not given here. The conditions noted are these: higher = more signal.
A short description of assay [5]: calcein-AM signal in unstimulated myeloma cells – cell-based, calcein-AM fluorescence, 48 h, PK04 Diversity Set, profiling panel (AID 1166).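 Note: cells grown under basal conditions without added stimulus; test concentration not given here.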 Conditions: RPMI8226 myeloma viability, higher = more signal.
A short description of assay [6]: JC-1 mitochondrial signal, unstimulated HepG2 cells – cell-based, JC-1 fluorescence, 24 h, 100 nL compound, profiling panel (AID 1167). Note: test concentration not given here. The conditions noted are these: HepG2 mitochondrial potential, higher = more signal.
Assay [7] in a line: JC-1 mitochondrial signal, unstimulated adipocytes – cell-based, JC-1 fluorescence, 3T3-L1 adipocytes, 24 h, 100 nL compound, profiling panel (AID 1168). Note: test concentration not given here. The conditions noted are these: JC-1 mitochondrial fluorescence, higher = more signal, called active from +8 up or from −8 down.
Assay [8] can be described thus: JC-1 mitochondrial signal, unstimulated myeloma cells – cell-based, JC-1 fluorescence, RPMI8226, 24 h, 100 nL compound, profiling panel (AID 1169). Note: test concentration not given here. Conditions: JC-1 mitochondrial potential fluorescence, higher = more signal.
A short description of assay [9]: JC-1 mitochondrial signal, unstimulated MM1S myeloma – cell-based, JC-1 fluorescence, 24 h, 100 nL compound, profiling panel (AID 1170). Note: test concentration not given here. The conditions noted are these: MM1S mitochondrial potential, higher = more signal.
Assay [10] is described as follows: resazurin metabolic signal in A549 cells – cell-based, resazurin fluorescence, 24 h, PK04 Diversity Set, profiling panel (AID 1171). Note: test concentration not given here. Conditions: A549 viability, higher = more signal, called active from +8 up or from −8 down.
Assay [11] in a line: resazurin metabolic signal in HepG2 cells – cell-based, resazurin fluorescence, 24 h, PK04 Diversity Set, profiling panel (AID 1172). Note: test concentration not given here. The conditions noted are these: HepG2 viability, higher = more signal.
Assay [12] in a line: budding yeast growth changes without added modifier – OD600, strain BY4716, 24 h, basal condition, primary screen (AID 1173). Conditions: S. cerevisiae BY4716 growth, OD600, 24 h; higher = more signal, called active from +8 up or from −8 down.
Assay [13] in a line: viability profiling in MM1S myeloma cells – cell-based, resazurin fluorescence, basal, 24 h, PK04 Diversity Set, profiling panel (AID 1174). Note: test concentration not given here. The conditions noted are these: higher = more signal, called active from +8 up or from −8 down.
The target of assay [14] is Dihydroorotate dehydrogenase (quinone), mitochondrial (Plasmodium falciparum (isolate 3D7)) (UniProt Q08210). The experiment in a line: inhibition of P. falciparum DHODH – biochemical, C-terminal His tag, absorbance 600 nm, primary screen (AID 1175).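 Note: recombinant parasite enzyme with a five histidine tag at its C terminus; test concentration not given here.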 The conditions noted are these: PfDHODH enzyme, DCIP absorbance 600 nm; higher = more signal, called active from +8 up or from −8 down.
Sequence of Dihydroorotate dehydrogenase (quinone), mitochondrial (Plasmodium falciparum (isolate 3D7)) (Q08210 whole entry, looked up): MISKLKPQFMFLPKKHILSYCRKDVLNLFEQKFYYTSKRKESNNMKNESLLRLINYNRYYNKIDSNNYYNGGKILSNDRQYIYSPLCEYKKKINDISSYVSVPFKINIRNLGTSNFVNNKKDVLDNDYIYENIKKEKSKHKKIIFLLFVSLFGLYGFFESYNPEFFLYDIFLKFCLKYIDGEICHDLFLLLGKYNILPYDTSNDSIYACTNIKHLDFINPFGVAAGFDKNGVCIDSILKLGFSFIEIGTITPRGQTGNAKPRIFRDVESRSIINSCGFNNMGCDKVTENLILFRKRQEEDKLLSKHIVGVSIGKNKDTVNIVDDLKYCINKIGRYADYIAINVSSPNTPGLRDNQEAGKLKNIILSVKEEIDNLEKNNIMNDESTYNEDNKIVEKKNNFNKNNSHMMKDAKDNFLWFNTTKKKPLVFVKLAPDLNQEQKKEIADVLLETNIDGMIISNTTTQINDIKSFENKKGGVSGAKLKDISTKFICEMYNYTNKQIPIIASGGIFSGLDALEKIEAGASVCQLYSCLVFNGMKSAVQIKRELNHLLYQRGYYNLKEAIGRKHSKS

A short description of assay [15]: inhibition of PAO1 biofilm formation – strain PAO1, LB-PBS medium, absorbance 600 nm, primary screen (AID 1176). Note: test concentration not given here. Conditions: P. aeruginosa PAO1 growth/biofilm, A600, 12 h; higher = more signal.
Assay [16] is described as follows: growth modulation of vineyard yeast isolate – strain RM11-1a, OD600, basal, 24 h, primary screen (AID 1177).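 Note: cultures grown under basal conditions with no added stressor; test concentration not given here.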 The conditions noted are these: S. cerevisiae RM11-1a growth, OD600, 24 h; higher = more signal, called active from +8 up or from −8 down.
Assay [17] can be described thus: growth of efflux-deficient E. coli DRC39 – strain DRC39, OD650, 24 h, E. coli filamentation inducers, primary screen (AID 1178).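 Note: growth measured as culture turbidity by optical density at 650 nm; test concentration not given here.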 Conditions: E. coli DRC39 acrAB, higher = more signal, called active from +8 up or from −8 down.
A short description of assay [18]: growth of efflux-deficient E. coli DRC39 – strain DRC39, OD650, 48 h, E. coli filamentation inducers, primary screen (AID 1179).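 Note: screen aims at cell division blockers that make cells filament.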 The conditions noted are these: E. coli DRC39 delta-acrAB growth, higher = more signal, called active from +8 up or from −8 down.
A short description of assay [19]: viability profiling in RPMI8226 myeloma cells – cell-based, resazurin fluorescence, basal, 24 h, PK04 Diversity Set, profiling panel (AID 1180).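 Note: RPMI8826 multiple myeloma cell line at 5000 cells per well; test concentration not given here.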 Conditions: higher = more signal.
The target of assay [20] is E3 ubiquitin-protein ligase XIAP (Homo sapiens) (UniProt P98170). Description: small molecules binding XIAP protein – biophysical, small-molecule microarray, fluorescence 635 nm, primary screen (AID 1181).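 Note: score merges 667 nm emission and signal to noise over triplicate slides.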 Conditions: higher = more signal.
Sequence of E3 ubiquitin-protein ligase XIAP (Homo sapiens) (P98170 whole entry, looked up): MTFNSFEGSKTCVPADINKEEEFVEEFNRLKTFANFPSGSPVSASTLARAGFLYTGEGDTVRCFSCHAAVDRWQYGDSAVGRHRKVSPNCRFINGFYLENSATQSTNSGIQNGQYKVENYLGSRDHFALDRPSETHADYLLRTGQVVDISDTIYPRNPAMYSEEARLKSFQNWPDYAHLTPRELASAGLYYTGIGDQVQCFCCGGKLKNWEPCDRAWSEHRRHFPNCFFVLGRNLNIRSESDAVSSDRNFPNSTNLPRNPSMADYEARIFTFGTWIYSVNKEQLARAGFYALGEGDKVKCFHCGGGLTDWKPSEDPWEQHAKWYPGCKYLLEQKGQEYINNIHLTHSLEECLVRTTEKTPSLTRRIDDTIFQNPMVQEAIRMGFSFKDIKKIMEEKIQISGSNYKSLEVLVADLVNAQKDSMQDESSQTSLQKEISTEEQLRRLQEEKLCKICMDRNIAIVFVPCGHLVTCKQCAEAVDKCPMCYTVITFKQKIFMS

Calls of active or inactive are those of the source. Unless noted, the rule behind the calls is not given here.

`COC(=O)C(CC#Cc1ccc2c(c1)[C@]1(C(=O)N2)[C@H](C(=O)N2CCN(c3ncccn3)CC2)[C@H]2C(=O)O[C@H](c3ccccc3)[C@H](c3ccccc3)N2[C@@H]1c1ccc(OCCO)cc1)C(=O)OC`: the z-score in [1] is -0.0572; in assay [2] it was -0.609; in [3] it was 1.09; in assay [4], 0.607; in assay [5], 0.363; in assay [6] it was -0.612. Further, the z-score in assay [7] was 0.895 (inactive); in [8] it was -0.933; in assay [9], -1.44; in assay [10] it was -0.178 (inactive); in assay [11] it was -0.589; in assay [12] it was 1.78 (inactive). Besides, the z-score is -1.45 (inactive) in assay [13]; 3.59 (inactive) in [15]; 3.84 (inactive) in assay [16]; 0.475 (inactive) in assay [17]; 1.05 (inactive) in assay [18]; -0.126 in [19]. Besides, the results for the composite z-score in [14] and in assay [20] were -8.4 (active) and -0.039, respectively.

As to `CCCCCCc1nc(C2CC2)cc2c1[Si](C(C)C)(C(C)C)O[C@H]2c1ccccc1`, the z-score was -0.036 in assay [1]; -0.177 in [2]; -0.106 in [3]; -0.892 in assay [4]; -0.517 in assay [5]; -1.09 in [6]. In addition, the z-score in assay [7] is -0.731 (inactive); in assay [8], 0.573; in assay [9] it was 0.0835; in assay [10] it was 0.254 (inactive); in assay [11], -0.868; in assay [12] it was 0.391 (inactive). The z-score in assay [13] was -0.749 (inactive); in assay [15], 0.0672 (inactive); in assay [16], -0.553 (inactive); in [17] it was -0.476 (inactive); in [18], -0.594 (inactive); in assay [19], -0.249. Besides, the figures for the composite z-score in assay [14] and in assay [20] were 0.423 (inactive) and -0.0872, respectively.

Consider `CCC(CC)C(O)C1C=CC2C(=O)N(c3ccccc3)C(=O)C2N1Nc1ccc(C(C)C)cc1` (stereo not given), for which the z-score is -0.0442 in assay [1]; 0.667 in assay [2]; 0.0413 in [3]; -0.393 in assay [4]; -0.842 in [5]; -1.68 in assay [6]. Moreover, the z-score was 0.261 (inactive) in [7]; -0.0785 in assay [8]; 0.299 in assay [9]; -1.32 (inactive) in assay [10]; -1.35 in assay [11]; -0.129 (inactive) in [12]. The z-score in assay [13] is -0.636 (inactive); in assay [15], 0.89 (inactive); in [16], 1.27 (inactive); in assay [17], -0.171 (inactive); in assay [18], -0.297 (inactive); in [19], -0.0095. The composite z-score in [14] is 0.851 (inactive); in assay [20], 0.159.

For the molecule `COCCOC(=O)N1C(=O)[C@@]2(c3cc(C#CC4=CCCCC4)ccc31)[C@H](C(=O)N1CCCCCCC1)[C@H]1C(=O)O[C@H](c3ccccc3)[C@H](c3ccccc3)N1[C@@H]2c1ccc(O)cc1`, the z-score in assay [1] is 0.868; in [2], 0.936; in assay [3] it was 0.474; in [4] it was -0.625; in [5], -0.593; in assay [6], -0.239. Besides, the z-score in assay [7] is 1.02 (inactive); in [8] it was -0.386; in [9] it was -0.272; in assay [10], -1.09 (inactive); in assay [11], 0.0166; in assay [12], 0.566 (inactive). The z-score in assay [13] is 0.0499 (inactive); in assay [15], 1.51 (inactive); in assay [16], 0.396 (inactive); in [17], -0.698 (inactive); in assay [18] it was -0.863 (inactive); in [19], -0.258. For the same molecule, the values for the composite z-score in assay [14] and in assay [20] were -1.67 (inactive) and -0.0025, respectively.

In the case of `C=CCC(OC(C)=O)[C@@H]1[C@@H](N(Cc2cc3ccccc3o2)C(=O)c2ccc(C)cc2)c2cc(OCCCO)ccc2N1C(=O)Cc1ccc(OC)cc1` (stereo not given in full), the z-score is 1.09 in assay [1]; 0.426 in [2]; 0.979 in assay [3]; -0.143 in assay [4]; 0.166 in [5]; 2.52 in assay [6]. Besides, the z-score in assay [7] is 0.235 (inactive); in assay [8], 0.83; in assay [9], 0.449; in assay [10], 0.951 (inactive); in assay [11], 0.564; in assay [12], -0.859 (inactive). Moreover, the z-score in [13] was 0.655 (inactive); in [15] it was 0.0885 (inactive); in [16], 0.634 (inactive); in assay [17], -0.506 (inactive); in assay [18], -0.0196 (inactive); in [19], 0.618. In addition, the composite z-score was 0.889 (inactive) in [14] and -0.102 in [20].

The record behind these values is PubChem BioAssay.
